Only some compounds are listed: those with a hit (about 7.9% of all), similar ones and a draw of the others.
MCF10A rereplic = A quantitative high throughput screen for small molecules that induce DNA re-replication in MCF 10a normal breast cells | MCF 10A DNA re-replication, Hoechst nuclear intensity, 48 h | Potency, µM (titrated, usually from 46.1 µM), usual class: activators | actives 2.9% (n = 350,000); note: nearly all actives have a fitted effect of over 50% in size
HT1080 IDH1KD tx = qHTS for induction of synthetic lethality in tumor cells producing 2HG: qHTS for the HT-1080-IDH1KD cell line; AID 686971, 2013; actives 2% (n = 360,000); HT-1080 IDH1 knockdown viability, ATP luminescence, 48 h; Potency, µM (titrated, usually from 46.1 µM), usual class: cytotoxic
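Knockdown cells (IDH1KD HT-1080) received compounds 2 h after plating at 750 cells/well and were kept 48 h at 37 °C in 5% FBS RPMI. A CellTiter-Glo luminescence read gave % activity for curve fitting.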
SW480 rerep = A quantitative high throughput screen for small molecules that induce DNA re-replication in SW480 colon adenocarcinoma cells; AID 624297, 2012; Potency, µM (top dose mostly 46.1 µM), most hits filed as activators; actives 1.8% (n = 340,000); SW480 DNA re-replication, Hoechst DNA content imaging, 48 h; note: nearly all actives have a fitted effect of over 55% in size
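250 cells/well; 23 nL cpd via pin tool; 48 hr, 37 C, 5% CO2; Hoechst 40 min; imager read of total nuclear intensity, ex 405/em 500-530 nm.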
HT1080NT lethal = qHTS for induction of synthetic lethality in tumor cells producing 2HG: qHTS for the HT-1080-NT fibrosarcoma cell line. HT-1080-NT fibrosarcoma viability, CellTiter-Glo ATP luminescence, 48 h. actives 1.6% (n = 360,000). Potency, µM (highest dose often 46.1 µM), actives largely listed as cytotoxic. AID 686970, 2013;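 note: NT is the 2HG producing partner of a matched IDH1 knockdown line; nearly all actives have a fitted effect of over 55% in size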
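Viability by CellTiter-Glo luminescence after 48 h compound exposure at 37C of HT-1080-NT cells (750/well, RPMI, 5% FBS). % activity scaled between DMSO wells and medium-only wells, then curve-fitted and categorized by curve class.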
KB-V1 MDR tox = qHTS assay for MDR1-selective chemotherapeutics: Primary screen using the drug-selected MDR subline cells KB-V1; KB-V1 MDR cells viability, CellTiter-Glo, 72 h; Potency, µM (top dose mostly 46.1 µM), hits mostly cytotoxic; actives 3.4% (n = 400,000); note: nearly all actives have a fitted effect of over 60% in size
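KB-V1 MDR subline cells in DMEM (phenol-red free, 10% FBS) exposed to compounds in qHTS concentration series for 72 h at 37 degrees C. Viability read by CellTiter-Glo luminescence; concentration-effect curves fitted after normalization and correction.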
KB-3-1 tox = qHTS assay for MDR1-selective chemotherapeutics: Primary screen using the parental adenocarcinoma cell KB-3-1; KB-3-1 viability, CellTiter-Glo ATP luminescence, 72 h; Potency, µM (highest dose often 46.1 µM), actives largely listed as cytotoxic; actives 1.4% (n = 400,000); AID 1347075, 2019; note: nearly all actives have a fitted effect of over 60% in size
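Here the drug-naive KB-3-1 line serves as comparator for MDR sub-line selectivity; cells received compound titrations, 72 h at 37 °C, then CellTiter-Glo readout.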
Each line names hits and unclear results; the compound was inactive in the other large screens; ! = a repeat was not active. Calls come from the whole dose curve; as a rule, active = well fitted curve in the direction sought with a large enough effect; inconclusive = small, poorly fitted or top-dose-only effect, or another doubt; inactive = no such curve, though single readings can be large; an effect the other way counts as inactive or inconclusive.

CN(C)c1nc(C=C(C#N)C#N)c(Cl)n1-c1ccc(F)cc1	MCF10A rereplic inconclusive, HT1080 IDH1KD tx 4.6µM, SW480 rerep 7.3µM, HT1080NT lethal 7.3µM, KB-V1 MDR tox inconclusive, KB-3-1 tox inconclusive
CCCCN(C)C(=O)c1sc(=O)n(CC(=O)c2ccccc2OC)c1C	KB-V1 MDR tox inconclusive (no result: MCF10A rereplic, SW480 rerep)
O=C(CCc1ccccc1)NC(=S)Nc1cccc(C(=O)O)c1	none
CCCCCN(C(=O)CCC(=O)OCC(=O)N(CC)C1CCCCC1)c1c(N)n(CCCC)c(=O)[nH]c1=O	none
CN(C)CCCOC(=O)N1c2ccccc2C=Cc2ccccc21	KB-3-1 tox 25.9µM
Cc1ccc(-c2cc(C(=O)NCc3ccco3)no2)cc1	MCF10A rereplic inconclusive
Cc1ccc(S(=O)(=O)N2CCN(C(=O)CSC3CCCC3)CC2)c(C)c1	KB-V1 MDR tox 4.1µM
CCOc1ccc(/C=C/C2=Cc3c(sc(NC(=O)CSc4n[nH]c(N)n4)c3C#N)C(C)(C)C2)cc1	MCF10A rereplic 6.5µM, HT1080 IDH1KD tx inconclusive, SW480 rerep 16µM, HT1080NT lethal inconclusive, KB-V1 MDR tox inconclusive, KB-3-1 tox 16µM
CCOC(=O)c1cc(C(C)=O)n2ccccc12	none
CCN(C(=O)COC(=O)CCc1c[nH]c2ccccc12)c1c(N)n(Cc2ccccc2)c(=O)[nH]c1=O	none
COc1cc(C)cc(OC)c1OCC(=O)Nc1cc(C)on1	KB-V1 MDR tox 20.6µM
Cc1onc(-c2c(Cl)cccc2Cl)c1C(=O)N/N=C(\N)COc1ccc(Cl)cc1	MCF10A rereplic inconclusive, HT1080 IDH1KD tx inconclusive, HT1080NT lethal inconclusive, KB-3-1 tox 4.1µM
COc1ccc(CC(=O)Nc2cccc(-c3nnc(-c4ccccc4)o3)c2)cc1OC	MCF10A rereplic 21µM, HT1080NT lethal inconclusive, KB-V1 MDR tox inconclusive, KB-3-1 tox inconclusive
N#C/C(=C\Nc1ccccc1O)c1nc2ccccc2o1	MCF10A rereplic inconclusive, HT1080 IDH1KD tx inconclusive, HT1080NT lethal inconclusive, KB-V1 MDR tox 20.6µM
c1ccc(COc2cccc(CN3CCN(c4ccccn4)CC3)c2)cc1	MCF10A rereplic inconclusive, SW480 rerep inconclusive, KB-V1 MDR tox 18.4µM
O=C(c1c(O)c2ccccc2oc1=O)C1CCCCC1	MCF10A rereplic inconclusive, HT1080 IDH1KD tx inconclusive, HT1080NT lethal inconclusive, KB-V1 MDR tox 15µM, KB-3-1 tox inconclusive
Cc1cccc(NC(=S)N/C(=N/S(=O)(=O)c2ccccc2)c2ccccc2)c1	none
COc1ccc(S(=O)(=O)N2CCCCCC2)cc1C(=O)N(C)Cc1ccc(F)cc1	none
Oc1ccc2[nH]ccc2c1	SW480 rerep 8.2µM
Cc1ccc(-n2c(C)cc(C3N=C(N)Nc4nc5ccccc5n43)c2C)c(C)c1 (stereo not given)	MCF10A rereplic inconclusive, HT1080 IDH1KD tx 20µM, HT1080NT lethal inconclusive
Cc1cccc(C(=O)NC(=S)Nc2ccc(N3CCOCC3)cc2)c1	MCF10A rereplic inconclusive, KB-V1 MDR tox 18µM
COC(=O)c1c(NC(=O)Cn2cnc([N+](=O)[O-])n2)sc2c1CCC(C)C2 (stereo not given)	MCF10A rereplic inconclusive, KB-V1 MDR tox 16µM
COc1ccc(-n2c(=O)c3c4c(sc3n3cnnc23)CC(C)CC4)cc1 (stereo not given)	none
O=C(CSc1ccc2nnc(-c3ccccn3)n2n1)Nc1ccccc1F	none (no result: KB-V1 MDR tox, KB-3-1 tox)
Cc1ccc(NC(=S)N/N=C/c2c(C)nn(-c3ccccc3)c2N2CCCC2)cc1	MCF10A rereplic inconclusive
COc1cc(OC)cc(-c2c(-c3cccs3)c3cc(-c4ccc(OC)c(F)c4)ccc3n2C)c1	SW480 rerep inconclusive
Cc1ccc2nc(NCc3ccccc3)[nH]c2c1	MCF10A rereplic inconclusive, HT1080 IDH1KD tx 3.7µM, SW480 rerep 5.2µM, HT1080NT lethal 5.8µM, KB-V1 MDR tox 5.8µM, KB-3-1 tox 5.2µM
CCNC(=S)NNC(=O)c1cc(-c2ccc(OC)cc2)nc2ccccc12	HT1080 IDH1KD tx 18µM, HT1080NT lethal 10µM, KB-V1 MDR tox 9.2µM, KB-3-1 tox inconclusive (no result: SW480 rerep)
CCOC(=O)C(C)Sc1nc2c(cnn2-c2ccc(F)cc2)c(=O)[nH]1 (stereo not given)	MCF10A rereplic inconclusive, KB-V1 MDR tox inconclusive, KB-3-1 tox inconclusive
COc1ccc(OC)c(C(c2nnnn2C2CCCC2)N2CCc3ccccc3C2)c1 (stereo not given)	KB-V1 MDR tox 16µM, KB-3-1 tox inconclusive
Cc1nn2c(NCCCN3CCOCC3)c3c(nc2c1-c1ccccc1)CCC3	KB-V1 MDR tox inconclusive
CSc1ccc(S(=O)(=O)NCC(=O)OCCOc2ccccc2)cc1[N+](=O)[O-]	MCF10A rereplic inconclusive
CN1CCN(c2nc(-c3ccc(Br)cc3)nnc2-c2ccccc2)CC1	MCF10A rereplic inconclusive, HT1080 IDH1KD tx 21µM, HT1080NT lethal inconclusive, KB-V1 MDR tox 26µM
O=[N+]([O-])c1cccc(S(=O)(=O)NCCNS(=O)(=O)c2cccc([N+](=O)[O-])c2)c1	none (no result: HT1080 IDH1KD tx, HT1080NT lethal, KB-V1 MDR tox, KB-3-1 tox)
O=C(Nc1nc2ccccc2s1)c1cc2c(s1)-c1ccccc1OC2	MCF10A rereplic inconclusive, SW480 rerep 6.5µM
CCc1cc[n+](C2=C([O-])c3ccccc3C(=O)/C2=N\S(=O)(=O)c2cccs2)cc1	MCF10A rereplic inconclusive, HT1080 IDH1KD tx 18.4µM, SW480 rerep 4.61µM, HT1080NT lethal 18.4µM
CN(C)/C=C1\C(=O)Oc2ccccc2C1=O	HT1080 IDH1KD tx inconclusive
COc1ccc(N2C(c3ccsc3)=Cc3cc4c(cc3C2c2c[nH]c3ccccc23)OCO4)cc1 (stereo not given)	HT1080 IDH1KD tx inconclusive, HT1080NT lethal 21µM, KB-3-1 tox inconclusive (no result: MCF10A rereplic, SW480 rerep)
COc1ccc(-c2cn(Cc3ccc(C(=O)c4ccccc4)cc3)nn2)cc1	MCF10A rereplic 2.6µM, HT1080 IDH1KD tx inconclusive, SW480 rerep inconclusive, HT1080NT lethal inconclusive, KB-V1 MDR tox 2.6µM!, KB-3-1 tox 4.1µM!
CCN(CC)C(=O)c1cccc(-c2csc(C(C)(O)c3ccc(OC)cc3)n2)c1 (stereo not given)	HT1080 IDH1KD tx inconclusive, HT1080NT lethal 5.8µM, KB-V1 MDR tox inconclusive, KB-3-1 tox 12µM (no result: MCF10A rereplic, SW480 rerep)
CCCc1cnc(NCCNCC(O)COc2ccc(Cl)c(Cl)c2)nc1 (stereo not given)	MCF10A rereplic inconclusive, HT1080 IDH1KD tx 21µM, SW480 rerep inconclusive, HT1080NT lethal 18µM, KB-V1 MDR tox inconclusive

From PubChem
